Assay results reported in PubChem BioAssay.

What was measured:
[1] = molecular target: Tumor necrosis factor receptor superfamily member 10B (Homo sapiens) (UniProt O14763); assay: caspase-8 TRAIL sensitization, hit retest, confirmation, cell-based, NB7+caspase-8, with/without TRAIL, luminescence panel (AID 651596); conditions: NB7 neuroblastoma + caspase-8, TRAIL sensitization, luminescence viability, with TRAIL, mean of runs, at 10 µM, stronger effect = higher value
[2] = as above; conditions: NB7 neuroblastoma + caspase-8, without TRAIL, luminescence viability, without TRAIL, mean of runs, at 10 µM

Tumor necrosis factor receptor superfamily member 10B (Homo sapiens), sequence (O14763 whole entry, looked up): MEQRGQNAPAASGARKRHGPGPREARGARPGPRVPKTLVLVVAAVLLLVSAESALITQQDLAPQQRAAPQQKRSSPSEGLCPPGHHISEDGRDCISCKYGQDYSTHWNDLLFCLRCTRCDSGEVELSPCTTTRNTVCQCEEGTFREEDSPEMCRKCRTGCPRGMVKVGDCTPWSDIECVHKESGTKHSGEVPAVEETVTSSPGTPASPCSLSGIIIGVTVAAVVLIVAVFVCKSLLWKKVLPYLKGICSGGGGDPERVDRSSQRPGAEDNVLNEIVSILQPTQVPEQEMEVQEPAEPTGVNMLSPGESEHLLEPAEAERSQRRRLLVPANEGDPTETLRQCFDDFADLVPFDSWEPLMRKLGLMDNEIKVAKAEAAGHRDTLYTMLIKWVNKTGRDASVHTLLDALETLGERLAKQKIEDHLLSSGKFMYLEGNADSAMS

COc1ccc(CC(=O)Nc2cccc(-c3nnc(-c4ccccc4)o3)c2)cc1OC
activity [1]: 78.9%
activity [2]: 59.8%

Cc1ccc(/C=N/NC(=O)c2nn(C)cc2Cl)cc1
activity [1]: 62.2%
activity [2]: 36%

CC(C)(C)OC(=O)NCCCC[C@H](NC(=O)c1[nH]cnc1C(=O)Nc1ccccc1)C(=O)OC(C)(C)C
activity [1]: 74.2%
activity [2]: 58.6%

Fc1ccc(-c2nc(-c3cnccn3)no2)c(Cl)c1
activity [1]: 59.1%
activity [2]: 58.1%

CN1CCc2c(sc(NC(=O)c3ccc([N+](=O)[O-])o3)c2C(N)=O)C1
activity [1]: 9.5%
activity [2]: 95.3%

Nc1nc2ccccc2n1C(=O)c1ccc(F)cc1
activity [1]: 91.5%
activity [2]: 91%

CCSc1ccc(-c2cc(NC=O)c3ncc(-c4cccc(C(=O)NCCN(C)C)c4)n3c2)cc1
activity [1]: 50.4%
activity [2]: 87.7%

Cn1c(=S)[nH]c2sc3c(c2c1=O)CCC(C(C)(C)C)C3 (stereo not drawn)
activity [1]: 86.4%
activity [2]: 78%

COc1ccc(/C=N/Nc2nnc(Cc3ccccc3)c(=O)[nH]2)cc1OC
activity [1]: 60.6%
activity [2]: 59.2%

NC(N)=Nc1ccc(C=C2C=Cc3ccccc32)cc1
activity [1]: 96.6%
activity [2]: 68.5%

CC(=O)c1sc(NC(=O)c2cc(=O)c3ccccc3o2)nc1C
activity [1]: 51.1%
activity [2]: 50.8%

O=C(Nc1nnc(SCC(=O)N2CCOCC2)s1)c1ccccc1
activity [1]: 80%
activity [2]: 77.4%

O=C(Nc1nc2ccccc2[nH]1)c1ccc(Cl)cc1
activity [1]: 94.4%
activity [2]: 94.1%

O=C(COc1ccc2c(c1)OCO2)Nc1nccs1
activity [1]: 52.9%
activity [2]: 54%

CCOC(=O)CSc1nc2cc(C)ccc2cc1C#N
activity [1]: 39.8%
activity [2]: 38.4%

Cc1cc(C)c(C)c(S(=O)(=O)N2CCN(c3ncnc4ccccc34)CC2)c1C
activity [1]: 40.2%
activity [2]: 40.1%

O=C(Nc1ccc(N2CCOCC2)cc1)c1csc(COCCO)n1
activity [1]: 54.5%
activity [2]: 59.1%

O=C(NOCc1ccccc1)c1ccc(Cl)cc1
activity [1]: 45.1%
activity [2]: 43.2%

CCOCc1nc(N)nc(N)c1-c1cccc(Cl)c1
activity [1]: 46.8%
activity [2]: 61.9%

COc1ccc(C2C(C(=O)N3CCN(c4ccccc4)CC3)c3ccccc3C(=O)N2C)cc1 (stereo not drawn)
activity [1]: 69.5%
activity [2]: 66.3%

NC(Cc1ccc(Cl)cc1)c1csc(NC(=O)NCC2CCCCC2)n1 (stereo not drawn)
activity [1]: 58.4%
activity [2]: 88.1%

Cc1ccnc(NC(=O)/C=C/c2cccs2)c1
activity [1]: 84.1%
activity [2]: 81.5%

CC(C)c1ccc(/C=c2\sc3n(c2=O)C(N)=C(C#N)C(c2ccc(C(C)C)cc2)C=3C(N)=O)cc1 (stereo not drawn)
activity [1]: 76.7%
activity [2]: 77.9%

COc1ccc(CSc2nc3ccccc3[nH]2)cc1
activity [1]: 70.8%
activity [2]: 83.3%

COc1ccc(CC(N)c2csc(NC(=O)c3cc(C(C)(C)C)nn3Cc3ccccc3)n2)cc1 (stereo not drawn)
activity [1]: 52.9%
activity [2]: 90.5%

Cc1nnc(NC(=O)c2nc(S(=O)(=O)Cc3ccccc3C)ncc2Cl)s1
activity [1]: 94.7%
activity [2]: 89.8%

COc1ccc(/C=C/C(=O)c2c(O)cc(C)oc2=O)c(OC)c1
activity [1]: 91.1%
activity [2]: 92.5%

COc1ccc(/C=C/C(=O)NC(=S)Nc2ccccn2)cc1
activity [1]: 29%
activity [2]: 37.3%

CC1(C)N=C(N)N=C(N)N1c1ccc(OCC(=O)Nc2ccccc2)c(Cl)c1
activity [1]: 78.5%
activity [2]: 82.3%

C=CCOc1ccccc1CN(C(=O)CCl)c1ccc2c(c1)OCO2
activity [1]: 99%
activity [2]: 98.1%

COc1ccc(C(C(=O)NC2CCCC2)N(C(=O)c2snc(-c3ccc(F)cc3)c2N)c2ccc(F)cc2)cc1 (stereo not drawn)
activity [1]: 50.3%
activity [2]: 43.5%

CCc1ccc(NC(=O)Nc2cccs2)cc1
activity [1]: 59%
activity [2]: 45.9%

O=S(=O)(c1ccc(Br)cc1)N1CCN(c2ccc3nnc(-c4ccccc4)n3n2)CC1
activity [1]: 76.2%
activity [2]: 64.3%

O=C(COC(=O)c1n[nH]c2ccccc12)NC(=O)NC12CC3CC(CC(C3)C1)C2
activity [1]: 51.5%
activity [2]: 57%

Cc1ccc(CN2[C@@H](Cc3ccccc3)C(=O)CS2(=O)=O)cc1
activity [1]: 81%
activity [2]: 60.2%

CN=c1scc(-c2ccccc2F)n1/N=C(\C)c1cccnc1
activity [1]: 54.9%
activity [2]: 51.2%

COc1cc2ccccc2cc1C(=O)Nc1sc2c(c1C(N)=O)CCN(C(C)C)C2
activity [1]: 79.4%
activity [2]: 98.2%

NC(=O)c1c(NC(=O)c2cc3ccccc3o2)sc2c1CCC2
activity [1]: 56%
activity [2]: 42.8%

COc1ccc(-c2cn3cc(C)ccc3n2)cc1OC
activity [1]: 74.7%
activity [2]: 77%

Cc1ccsc1C(=O)Nc1nc2ccccc2[nH]1
activity [1]: 82%
activity [2]: 85.7%

C#CCN(C[C@@H]1[C@@H](OC(=O)NCCCCCC)[C@@H](OC(=O)NCCCCCC)Cn2c(=O)ccc(=O)n21)S(=O)(=O)c1ccc(C)cc1
activity [1]: 96.2%
activity [2]: 92.3%

C/C(=N\NC(=O)c1ccc(O)cc1)c1cccc(NC(=O)c2ccc(Cl)cc2)c1
activity [1]: 74.3%
activity [2]: 77.2%

Oc1ccccc1C=Nc1ccccc1-c1nc2ccccc2[nH]1
activity [1]: 7.4%
activity [2]: 1.85%

O=C(CCN1C(=O)c2ccccc2C1=O)Nc1ccc(-c2nc3ccccc3s2)cc1
activity [1]: 44.4%
activity [2]: 41.9%

Fc1ccc(-c2nc3n(n2)Cc2ccccc2-3)cc1
activity [1]: 54%
activity [2]: 55.6%

Fc1cccc2sc(Nc3nnc(-c4ccccc4)o3)nc12
activity [1]: 71%
activity [2]: 73%

Cc1ccc(Nc2nc(N)c3ccccc3n2)cc1Cl
activity [1]: 75.7%
activity [2]: 73.1%

CC(C)(C)OC[C@H](NC(=O)c1[nH]cnc1C(=O)Nc1ccccc1F)C(=O)OC(C)(C)C
activity [1]: 55.4%
activity [2]: 59.2%

Cc1cccc(NC(=O)c2cnc3ccccn3c2=O)c1
activity [1]: 69%
activity [2]: 62.9%

NC(c1csc(NC(=O)Nc2ccc(OC(F)(F)F)cc2)n1)C1CCCCC1 (stereo not drawn)
activity [1]: 63.7%
activity [2]: 92.2%

CN(Cc1ccccc1)C(=O)c1ccc(Nc2nc(C(N)Cc3ccc(C(F)(F)F)cc3)cs2)nc1 (stereo not drawn)
activity [1]: 93%
activity [2]: 98.2%

O=[N+]([O-])c1ccc(Sc2ccncn2)c([N+](=O)[O-])c1
activity [1]: 16.8%
activity [2]: 65.8%

COc1ccc(OC)c2sc(N(CCN(C)C)C(=O)/C=C/c3cccs3)nc12
activity [1]: 95.2%
activity [2]: 98.8%

C=C1C(=O)C23CCC4C(C)(C(=O)OC)CCCC4(C)C2CCC1(O)C3 (stereo not drawn)
activity [1]: 95.6%
activity [2]: 98.7%

Cc1ccc(-n2cc(C(=O)c3ccccc3O)cn2)cc1
activity [1]: 52%
activity [2]: 38.6%

Cc1cc(-c2nc3cc(F)ccc3s2)ccc1N
activity [1]: 74.5%
activity [2]: 68.6%

Cc1ccc(/C=N/Nc2ccc3ccccc3n2)o1
activity [1]: 55.2%
activity [2]: 45.1%

CCOc1ccc(/C=N/NC(=O)c2ccccc2NC(=O)c2ccc(OC)cc2)cc1
activity [1]: 72.6%
activity [2]: 57.7%

CCC(=O)Nc1ccc(C(=O)Cn2ncc(Cl)c(Cl)c2=O)cc1
activity [1]: 99.4%
activity [2]: 99.3%

c1ccc(/N=C2\N=C(Nc3ccccn3)c3ccccc32)nc1
activity [1]: 40%
activity [2]: 48.8%

Cc1ccc2nc(-c3ccccc3)nn2c1
activity [1]: 83.9%
activity [2]: 80.3%

COc1ccc2oc(C(=O)Nc3nc4ccccc4[nH]3)c(C)c2c1
activity [1]: 89.7%
activity [2]: 85.3%

CN1CCN(c2nc(-c3ccc(C(C)(C)C)cc3)nc3ccccc23)CC1
activity [1]: 67.9%
activity [2]: 69.6%

Cc1nc2c(-c3ccccc3)cnn2c(N)c1-c1ccccc1
activity [1]: 92.6%
activity [2]: 90.9%

CC(=O)c1cc(F)ccc1OCC(=O)Nc1ccc2c(c1)OCO2
activity [1]: 72.3%
activity [2]: 68.3%

CCC(=O)Nc1ccc2oc(-c3cccc(C)c3)nc2c1
activity [1]: 57.2%
activity [2]: 55.7%

CN(C)CCCN(C(=O)c1cc2cc([N+](=O)[O-])ccc2s1)c1nc2cc3c(cc2s1)OCCO3
activity [1]: 92.2%
activity [2]: 83%

C#CC(=O)N(c1ccc(OC)cc1OC)C(C(=O)NC1CCCC1)c1cccs1 (stereo not drawn)
activity [1]: 99%
activity [2]: 99.6%

Cc1ccc(C(=O)N/N=C\c2ccc[nH]2)cc1[N+](=O)[O-]
activity [1]: 80.7%
activity [2]: 79.4%

CC(C)(C)c1ccc2c(c1)OC(C(=O)N/N=C\c1ccc[nH]1)CO2 (stereo not drawn)
activity [1]: 26.6%
activity [2]: 43.6%

Cc1ccc(C(=O)Nc2ccc3c(c2)OCCO3)cc1
activity [1]: 90.4%
activity [2]: 90.2%

COc1ccc(/C=C(\C#N)c2nc3ccccc3[nH]2)cc1O
activity [1]: 56.5%
activity [2]: 72.5%

O=C(NCC1CC1)c1ccc2c3n(nc2c1)-c1ccccc1CO3
activity [1]: 89.8%
activity [2]: 89.5%

COC(=O)c1ccc2c(c1)C(C)(C)C(/C=C/c1ccc(O)cc1)=[N+]2C
activity [1]: 43.9%
activity [2]: 76.1%

CCc1ccc(/C=N/NC(=O)c2ccccn2)cc1
activity [1]: 83.9%
activity [2]: 73%

Cc1ccc(/C(N)=N/OC(=O)c2ccc(C)cc2Cl)cc1
activity [1]: 97.3%
activity [2]: 96.4%

Cc1ccc(C)c(NC(=S)NC(NC(=O)Cc2cccc3ccccc23)C(Cl)(Cl)Cl)c1 (stereo not drawn)
activity [1]: 82.6%
activity [2]: 87.8%

CCOc1ccc(C(=O)Nc2cc(C)on2)cc1
activity [1]: 64.9%
activity [2]: 61.7%

CCOC(=O)c1sc2nc3c(SCC(=O)O)cc(C(=O)c4ccccc4O)cn3c(=O)c2c1C
activity [1]: 49.1%
activity [2]: 42.5%

CCCCNC(=O)c1ccc(Cn2c(=S)[nH]c3c([nH]c4ccc(OC)cc43)c2=O)cc1
activity [1]: 76.7%
activity [2]: 63.2%

O=C(Nc1ccccc1)c1nc[nH]c1C(=O)Nc1ccccc1F
activity [1]: 62%
activity [2]: 62.5%

O=c1[nH]c2ccccc2nc1/C=C/c1ccc(Cl)cc1
activity [1]: 64.9%
activity [2]: 74.2%

O=C(NO)c1cc(OCC(F)(F)F)ccc1OCC(F)(F)F
activity [1]: 51.1%
activity [2]: 71.4%

CCC(C)c1ccc(O)c(/C=N/O)c1 (stereo not drawn)
activity [1]: 38%
activity [2]: 56.6%

CC(=O)CSc1nc2cc3c(cc2cc1C#N)OCCO3
activity [1]: 49.6%
activity [2]: 35.5%

N/C(=N\OC(=O)c1cccc(Br)c1)c1ccc(Br)cc1
activity [1]: 78.1%
activity [2]: 90.1%

O=C(NC(=S)N1CCc2ccccc21)c1ccccc1
activity [1]: 65.3%
activity [2]: 72.6%

S=c1nc[nH]c2nc[nH]c12
activity [1]: 64.5%
activity [2]: 69%

COc1ccc(C(=O)Nc2ccc(C)cn2)c(OC)c1
activity [1]: 95.3%
activity [2]: 95.2%

O=C(N/N=C/c1ccc(Br)s1)c1ccccn1
activity [1]: 44.5%
activity [2]: 46.6%

Cc1ccc(CSc2nc3ccncc3[nH]2)cc1
activity [1]: 98.5%
activity [2]: 99.2%

CC(C)c1onc(C(=O)N2CCN(C(c3ccccc3)c3ccccc3)CC2)c1[N+](=O)[O-]
activity [1]: 98.1%
activity [2]: 93.9%

CC(C)(C)C(=O)N1CCc2cc(-c3csc(N)n3)ccc21
activity [1]: 91.8%
activity [2]: 88.1%

CC(C)(C)OC(=O)NCc1ccc(NC(=O)c2nc[nH]c2C(=O)NCCCNC(=O)c2[nH]cnc2C(=O)Nc2ccc(CNC(=O)OC(C)(C)C)cc2)cc1
activity [1]: 87.7%
activity [2]: 69.1%
